# ALDH1A1 inh: qHTS Assay for Inhibitors of Aldehyde Dehydrogenase 1 (ALDH1A1) | Potency, µM (highest dose often 75.3 µM), hits mostly inhibitors | Aldehyde dehydrogenase 1A1 (Homo sapiens), P00352 | Purified ALDH1A1, NADH fluorescence, propionaldehyde substrate | actives 7.3% (n = 220,000) | AID 1030, 2008; active = well fitted inhibition curve with a large enough effect, not every such curve was filed as active; inconclusive = small, poorly fitted or top-dose-only effect, or another doubt; inactive = no such curve, though single readings can be large or run the other way
# JMJD2E inh: qHTS Assay for Inhibitors of Human Jumonji Domain Containing 2E (JMJD2E) | AID 2147, 2009 | Potency, µM (highest dose often 57.1 µM), most hits filed as inhibitors | JMJD2E catalytic domain, FDH-coupled NADH fluorescence (FDH is formaldehyde dehydrogenase) | actives 1.6% (n = 230,000); active = well fitted inhibition curve with a large enough effect, not every such curve was filed as active; inconclusive = small, poorly fitted or top-dose-only effect, or another doubt; inactive = no such curve, though single readings can be large or run the other way; also: nearly all actives have a fitted effect of over 50% in size
# Target sequence (B2RXH2 1-337 limits assumed): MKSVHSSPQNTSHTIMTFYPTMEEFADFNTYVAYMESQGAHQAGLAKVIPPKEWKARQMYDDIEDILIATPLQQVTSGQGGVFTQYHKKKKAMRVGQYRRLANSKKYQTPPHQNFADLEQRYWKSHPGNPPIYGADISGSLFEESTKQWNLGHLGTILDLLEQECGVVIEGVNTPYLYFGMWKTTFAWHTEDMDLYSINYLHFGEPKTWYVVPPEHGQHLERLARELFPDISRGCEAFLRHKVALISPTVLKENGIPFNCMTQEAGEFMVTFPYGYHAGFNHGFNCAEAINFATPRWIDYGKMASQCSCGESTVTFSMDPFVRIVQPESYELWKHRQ
# G9a inh: qHTS Assay for Inhibitors of Histone Lysine Methyltransferase G9a; AID 504332, 2011; actives 8.8% (n = 350,000); Potency, µM (doses to about 102 µM), hits mostly inhibitors; Histone-lysine N-methyltransferase EHMT2 (Homo sapiens), Q96KQ7; G9a H3K9 monomethylation, AlphaScreen, 2 h; also: nearly all actives have a fitted effect of over 75% in size
# Target sequence (Q96KQ7 913-1193 limits assumed): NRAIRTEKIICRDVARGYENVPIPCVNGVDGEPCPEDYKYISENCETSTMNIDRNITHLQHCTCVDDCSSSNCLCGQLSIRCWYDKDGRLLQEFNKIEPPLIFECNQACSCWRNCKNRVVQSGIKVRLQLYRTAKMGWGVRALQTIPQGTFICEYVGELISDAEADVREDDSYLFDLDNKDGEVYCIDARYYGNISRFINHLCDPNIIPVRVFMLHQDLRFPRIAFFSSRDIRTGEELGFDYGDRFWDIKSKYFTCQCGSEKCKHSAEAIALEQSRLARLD
#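 Chemiluminescent proximity detection of H3K9 monomethylation, read after 10 min bead incubation in the dark. Reaction: 20 nM G9a, 500 nM biotin-H3K9 peptide, 20 uM SAM cofactor, 2 h, room temperature, following 15 min enzyme-compound preincubation.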
# Lamin A splicing: qHTS Assay for Modulators of Lamin A Splicing. HeLa LMNA splicing GFP/RFP minigene ratio, 48 h. Potency, µM (titrated, usually from 46.1 µM), hits mostly inhibitors. actives 0.01% (n = 200,000). AID 1487, 2009; active = well fitted inhibition curve with a large enough effect in the signal ratio, with a control signal flat, not every such curve was filed as active; inconclusive = small, poorly fitted or top-dose-only effect, or effect the other way, or a change in a side signal; the % refers to the signal ratio
#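 S3 HeLa stable clones carrying a lamin A-EGFP splicing minigene plus DsRed2 were seeded at 600 cells/well in Opti-MEM with 2% FBS, pin-dosed and incubated 48 h at 37°C. Acumen cytometry (488 nm) gave the GFP/RFP total-intensity ratio.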
# Sfp inh: qHTS Assay for Inhibitors of Bacillus subtilis Sfp phosphopantetheinyl transferase (PPTase); Potency, µM, usual class: inhibitors; actives 3.5% (n = 310,000); AID 1490, 2009; 4'-phosphopantetheinyl transferase ffp (Bacillus subtilis), Q9F4F7; Biochemical Sfp PPTase activity, qHTS;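 also: the enzyme is Sfp with the accession as filed and its product quenches rhodamine fluorescence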
#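 With Hepes-Na pH 7.6 buffer containing 10 mM MgCl2, Sfp (15 nM) modified BHQ-2-YbbR (12.5 uM) using rhodamine-CoA (5 uM). Two reads 30 minutes apart at 525/598 nm yielded each well's rate.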
# miR-21 act: qHTS Assay for Modulators of miRNAs and/orActivators of miR-21; 340,000 tested, under 10 active; AID 2288, 2010; HeLa miR-21 FLuc reporter, luciferase, 48 h; Potency, µM (titrated, usually from 38.3 µM), most hits filed as activators;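 also: miR-21 action dims this reporter so a rising signal means less miR-21 action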
#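 HeLa cells endogenously expressing miR-21, stably carrying CMV-driven firefly luciferase with a downstream miR-21 binding site, 2000 cells/well. Titrations up to approximately 40 uM, 48 hours; luciferase luminescence read.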
# A number is an active result; i = inactive; ? = inconclusive; nt = not tested or not shown; ! = not confirmed by another sample; [ ] = remark or other dose. Only some compounds are listed: those with a hit (about 13% of all), similar ones and a draw of the others. Unless noted, calls follow the shape of the dose curve; as a rule, active = well fitted curve in the direction sought with a large enough effect; inconclusive = small, poorly fitted or top-dose-only effect, or another doubt; inactive = no such curve, though single readings can be large; an effect the other way counts as inactive or inconclusive.
SMILES,ALDH1A1 inh,JMJD2E inh,G9a inh,Lamin A splicing,Sfp inh,miR-21 act
C[C@@H]1NC(=O)c2cc([N+](=O)[O-])cc(I)c2NCCCC[C@@H](C(N)=O)NC(=O)[C@H](CC(N)=O)NC1=O,?,i,31.6µM,i,?,i
CC(C)(NO)/C(=N\O)c1ccc(Cl)cc1,i,i,10µM,?,i,i
Cc1ccc(C)c(Cn2cnc3c(cnn3-c3ccc(F)cc3)c2=O)c1,nt,nt,i,nt,nt,i
Cc1nc(SCCO)c([N+](=O)[O-])[nH]1,nt,i,nt,nt,?,i
CC1CC(C)CN(C(=O)c2ccc(NS(=O)(=O)c3ccc4[nH]c(=O)[nH]c4c3)cc2)C1 (stereo not given),nt,nt,50µM,nt,nt,nt
CSc1ccc(CCNC(=O)CCn2c(=O)c3cccn3c3ccc(F)cc32)cc1,nt,nt,i,?,nt,i
COC(=O)C/C(C)=N/Nc1ccc(S(=O)(=O)N2CCCC2)cc1[N+](=O)[O-],i,i,45µM,i,i,i
COc1ccc(OC)c(C(=O)NC(CC(N)=O)c2ccc(NCc3ccc(F)c(F)c3)c([N+](=O)[O-])c2)c1 (stereo not given),nt,nt,89µM,nt,i,i
O=c1c(-c2ccc(F)cc2)nc2cnc(N3CCNCC3)nc2n1C1CC1,?,nt,i[0.501 µM],i,i,nt
CN(C1=C(N2CCCCC2)C(=O)c2ccccc2C1=O)c1ccccc1,i,i,3.5µM,?,i,i
CC(C)CC1CC(=O)OC1(C)C(=O)CSc1nc2ccccc2s1 (stereo not given),8.91µM,i,i[0.501 µM],i,i,i
CCOc1ccc2cc(C3CC(c4ccco4)=NN3S(=O)(=O)c3ccccc3)c(Cl)nc2c1 (stereo not given),?,?,10µM,i,i,i
S=c1[nH]nc(-c2ccc(Cl)cc2)n1-c1ccc(Cl)cc1,nt,nt,8.9µM,nt,i,i
CC1(CO)COC(c2ccccc2)=N1 (stereo not given),nt,i,i,nt,i,i
CCC(CC)C(=O)Oc1c(Sc2ccccc2[N+](=O)[O-])c(C)nn1C(C)(C)C,2.2µM,i,32µM,?,i,i
CCOC(=O)c1c(C)[nH]c(/C(C)=N/O)c1C,i,?,i[12.7 µM],i,i,i
CCOC(=O)c1ccccc1NC(=O)c1sc2nc3n(c(=O)c2c1C)CCCC3,nt,nt,14.1µM,?,nt,i
COC(=O)/C=C/c1cccc(N(Cc2ccc(-c3ccc(N(C)C)cc3)cc2)C(=O)C2CCCCC2)c1,nt,nt,nt,nt,i,nt
CCC(C)Nc1nc(-c2c[nH]c3ccccc23)cs1 (stereo not given),nt,nt,11µM,nt,?,i
COc1cc(C(=S)N2CCCC2)ccc1OCc1ccccc1,nt,nt,nt,nt,i,i
COC(=O)c1[nH]c2ccccc2c1NC(=O)c1ccccc1F,nt,i,i,nt,i,i
CCCCN(CCCC)S(=O)(=O)c1ccc(NC(=O)CN2CCOCC2)cc1,12.6µM,i,?,?,i,i
COc1ccc(-c2cc(-c3n[nH]c(=S)n3-c3ccccc3Cl)[nH]n2)cc1,?,i,7.9µM,i,i,i
CC(C)(C)c1ccc(/C=N/NC(=S)Nc2cccnc2)cc1,i,i,?,i,i,i
CCN(CC)S(=O)(=O)c1cccc(-c2n[nH]c(=S)n2C(C)COC)c1 (stereo not given),i,i,10µM,nt,i,i
SMILES,ALDH1A1 inh,JMJD2E inh,G9a inh,Lamin A splicing,Sfp inh,miR-21 act
CCc1ccccc1NC(=O)CN(Cc1ccccc1)S(=O)(=O)c1ccc2nc(C)sc2c1,nt,nt,i,i,nt,i
COC(=O)c1ccc2c(=O)[nH]c(CSc3nnc(C(F)(F)F)n3C)nc2c1,i,?,i,i,i,i
Cc1ccc(S(=O)(=O)NC(=S)NC2CCCCC2)cc1,35µM,i,?,i,i,i
Cc1cc2cc(C(c3nnnn3Cc3ccco3)N3CCc4ccccc43)c(=O)[nH]c2cc1C (stereo not given),7.94µM,?,11.2µM,i,10µM,i
CC(=O)Nc1cccc(NC(=O)C(=O)NCCc2csc3nc(-c4ccccc4F)nn23)c1,nt,nt,i,i,nt,i
CCC(C(=O)NCCc1ccccc1)n1nc(C)c2sc3ccccc3c2c1=O (stereo not given),nt,nt,i,nt,nt,i
CC1=C(C(=O)OC(C)C)C(c2ccc(N(C)C)cc2)C2=C(CC(C)(C)CC2=O)N1 (stereo not given),?,14µM,?,i,i,i
CC(=O)[C@]1(O)CCC2C3CC(C)C4=CC(=O)C=CC4(C)[C@@]3(F)C(O)C[C@]21C (stereo not given in full),i,i,?,nt,i,nt
O=C(COC(=O)C1CCCCC1)Nc1ccc(S(=O)(=O)N2CCOCC2)cc1,i,i,i,?,i,i
CCn1c(=O)n(CC)c2cc(N3CCCC3)c(NC(=O)c3ccccc3OC)cc21,nt,nt,35µM,nt,i,i
CC(=O)NC(Cc1cccc(F)c1)C(=O)NC1CCN(C(=O)c2ccc(C)cc2)CC1 (stereo not given),14.1µM,i,i,?,i,i
COCCNC(=O)CCCn1c(SCC(=O)Nc2cccc(C)c2)nc2c(sc3ccccc32)c1=O,nt,nt,i,nt,nt,i
C[N+]1(CCCOC(=O)C2(c3ccccc3)CCCC2)CCOCC1,i,i,7.9µM,?,i,i
CC(C)NC(=O)CN1CCN(Cc2nc(C(c3ccccc3)c3ccccc3)no2)CC1,i,i,nt,i,i,i
O=C(c1ccco1)N1CCN(C(=O)c2ccc(-c3cccc(C(F)(F)F)c3)o2)CC1,nt,nt,i[0.501 µM],nt,nt,nt
Cc1ccccc1-c1nc(CS(=O)CC(=O)NCc2ccccc2)c(C)o1 (stereo not given),i,i,50.1µM,i,i,i
COc1cccc(Cn2c(=O)c(-c3cccs3)nc3cnc(Nc4ccccc4)nc32)c1,i,nt,i[12.7 µM],nt,i,nt
Cc1nn(-c2ccccc2)c(Cl)c1C(=O)NC1CCCCC1,i,i,nt,i,i,i
O=C(Nc1nnc(SCc2ccc(F)cc2)s1)C1Cc2ccccc2CN1C(=O)c1ccco1 (stereo not given),i,i,?,i,i,i
O=C1CN(c2ccccc2)C(=S)N1C(=O)c1ccccc1,nt,nt,nt,nt,50µM,i
CCSC1=N/C(=C\c2ccc(C(=O)O)cc2)C(=O)S1,i,i,?,i,?,i
COc1ccc(Nc2nc3ccccc3c(=O)[nH]2)cc1,nt,?,79µM,nt,i,i
NC(N)=NC(=O)c1nc(Cl)c(N2CCCCCC2)nc1N,i,i,50µM!,?,i,nt
FC(F)(F)c1cccc(-c2nnc3ccc(C(F)(F)F)cn23)c1,i,?,35µM,i,i,i
